The panel holds about 83,000 compounds, 20% with a hit somewhere; the sample as a whole holds those more often.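 Cells were grown in 96-well plates and exposed to the test compound at a single concentration for 48 hours; results are reported as percent growth, with values below 10 considered active.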 The source made the active and inactive calls.
What was measured:
Assay in all cases: NCI-60 one-dose screen, 48 h (100 = growth as untreated, 0 = no growth, -100 = all killed)
Conditions in all cases: 10 µM unless noted
T-47D breast = test system: T-47D breast
BT-549 breast = test system: BT-549 breast
MDA-MB-435 melanoma = test system: MDA-MB-435 melanoma
SW-620 colon = test system: SW-620 colon
MCF7 breast = test system: MCF7 breast
HCT-116 colon = test system: HCT-116 colon
HCC-2998 colon = test system: HCC-2998 colon
KM12 colon = test system: KM12 colon

Measured: growth

Cc1ccccc1NC(=O)c1sc2nc(C)c(C(=O)/C=C/c3ccccc3)cc2c1N
active: MDA-MB-435 melanoma -22.7% | SW-620 colon -10.5% | MCF7 breast 9.97% | HCC-2998 colon -36.9% | KM12 colon 9.57%
inactive: T-47D breast 32% | BT-549 breast 21.5% | HCT-116 colon 10.1%

O=C(CCCCC1CCSS1)Nc1ncnc2n[nH]c(-c3ccc(Oc4ccccc4)cc3)c12 (stereo not drawn)
inactive: T-47D breast 73.7% | BT-549 breast 118% | SW-620 colon 111% | MCF7 breast 43.2% | HCT-116 colon 36.7% | HCC-2998 colon 103% | KM12 colon 70.5%
active: MDA-MB-435 melanoma -28.4%

CO[C@]12C=C/C(=C(/C(=O)OCc3cccnc3)C(=O)CCCCCCCC[C@@]3(OC)C=C/C(=C(/C(=O)OCc4cccnc4)C(=O)CCCCCCCC1)O3)O2
active: BT-549 breast -24.7% | MDA-MB-435 melanoma -11.8% | HCT-116 colon -35.5% | HCC-2998 colon -79.2% | KM12 colon -70.4%
inactive: T-47D breast 38.4% | SW-620 colon 13.8% | MCF7 breast 18.5%

Cc1ccc(-c2nc3nc(-c4ccc(F)cc4)nc(N4CCNCC4)c3o2)cc1
active: T-47D breast -27.4% | SW-620 colon -79.3% | MCF7 breast -74.2% | HCT-116 colon -92.1% | KM12 colon -83.7%
inactive: BT-549 breast 99.5% | MDA-MB-435 melanoma 66% | HCC-2998 colon 19.4%

CN1CCN(c2ccc(C(=O)Nc3cccc(C#Cc4cccc5[nH]nc(N)c45)c3)cc2C(F)(F)F)CC1
active: T-47D breast -48.3% | MDA-MB-435 melanoma -88.8% | SW-620 colon -73.5% | MCF7 breast -71.6% | HCT-116 colon -83.4% | HCC-2998 colon -75.1% | KM12 colon -57%
inactive: BT-549 breast 71.4%

N#Cc1nn(-c2cc(=O)[nH]c3ccc(Cl)cc23)c(N)c1C#N
inactive: T-47D breast 67.2% | BT-549 breast 87.9% | MDA-MB-435 melanoma 125% | SW-620 colon 91.1% | MCF7 breast 100% | HCT-116 colon 84.4% | HCC-2998 colon 92.7% | KM12 colon 106%

CCOC(=O)C(=Cc1cccc(Cl)c1)C(=O)OCC
inactive: BT-549 breast 42.6% | HCC-2998 colon 77.1% | KM12 colon 18%
active: T-47D breast -5.34% | MDA-MB-435 melanoma 6.41% | SW-620 colon -46.6% | MCF7 breast 8.93% | HCT-116 colon -47.5%

CCC(=C(c1ccc(OCCN2CCCC2)cc1)c1ccc(OCCN2CCCC2)cc1)c1ccc(Cl)cc1
inactive: BT-549 breast 69.5%
active: T-47D breast -41.6% | MDA-MB-435 melanoma -91.2% | SW-620 colon -77.7% | MCF7 breast -76% | HCT-116 colon -81% | HCC-2998 colon -93.7% | KM12 colon -74.2%

CCN1C(=O)N(CC)C2C1NN=c1s/c(=C\c3cccc([N+](=O)[O-])c3)c(=O)n12 (stereo not drawn)
active: MDA-MB-435 melanoma -30.4%
inactive: T-47D breast 59.3% | BT-549 breast 12.5% | SW-620 colon 21.1% | MCF7 breast 17.1% | HCT-116 colon 11% | HCC-2998 colon 15.9% | KM12 colon 12.1%

CN1C(=O)/C(=C/c2cn(-c3ccccc3)nc2-c2ccccc2)SC1=S
inactive: T-47D breast 96.1% | BT-549 breast 106% | MDA-MB-435 melanoma 99.5% | SW-620 colon 98.8% | MCF7 breast 83.6% | HCT-116 colon 99.8% | HCC-2998 colon 115% | KM12 colon 102%

O=C(Nc1cccnc1Nc1ccc(F)cc1)c1cn(Cc2cccc(Oc3ccccc3)c2)nn1
inactive: T-47D breast 65.4% | BT-549 breast 69.8% | SW-620 colon 56.5% | MCF7 breast 40.1% | HCT-116 colon 68.8% | HCC-2998 colon 84.8% | KM12 colon 55.9%
active: MDA-MB-435 melanoma -32.4%

CCOC(=O)c1c2c(n3ccc(C)cc13)C(=O)c1ccccc1C2=O
inactive: T-47D breast 92.7% | BT-549 breast 77.2% | MDA-MB-435 melanoma 108% | SW-620 colon 89.2% | MCF7 breast 82.5% | HCT-116 colon 76.5% | HCC-2998 colon 101% | KM12 colon 94.1%

CC(C)CCC[C@@H](C)[C@H]1CC[C@H]2[C@@H]3CC=C4C[C@@H](C(C(=O)O)C(=O)O)CC[C@]4(C)[C@H]3CC[C@]12C
active: T-47D breast -13.8% | BT-549 breast -22.6% | MDA-MB-435 melanoma -55.6% | SW-620 colon -39.7% | MCF7 breast 1.84% | HCT-116 colon -61.3% | HCC-2998 colon -47.5% | KM12 colon -74.4%

COc1ccc2[nH]cc(-c3nc(-c4c[nH]c5ccncc45)cs3)c2c1
active: MDA-MB-435 melanoma -76.3% | SW-620 colon -61.4% | MCF7 breast 5.44% | HCT-116 colon -62% | HCC-2998 colon -45.8%
inactive: T-47D breast 61.5% | BT-549 breast 74% | KM12 colon 21.1%

O=C(Cn1cc(CN2CCCCCC2)nn1)Nc1ccc2c(ccn2Cc2ccccc2)c1
inactive: T-47D breast 69.8% | BT-549 breast 86.9% | MDA-MB-435 melanoma 96.6% | SW-620 colon 96.9% | MCF7 breast 90.2% | HCT-116 colon 95% | HCC-2998 colon 97.6% | KM12 colon 93.8%

O=C(CCCCCCN1CC(=O)N2[C@H](c3cc(Br)cs3)c3[nH]c4ccccc4c3C[C@H]2C1=O)NO
active: SW-620 colon 8.76%
inactive: T-47D breast 17.3% | BT-549 breast 68.1% | MDA-MB-435 melanoma 22.6% | MCF7 breast 33.2% | HCT-116 colon 13% | HCC-2998 colon 75.1% | KM12 colon 47.2%

Cc1ccc2c3c(c(=O)[nH]c2c1)C1(C(C#N)=C(N)O3)c2cc(Br)ccc2-c2ccc(Br)cc21
active: T-47D breast -29.6% | SW-620 colon -36.5% | MCF7 breast -42.6% | HCC-2998 colon -4.73% | KM12 colon 6.52%
inactive: BT-549 breast 61.8% | MDA-MB-435 melanoma 42.8% | HCT-116 colon 10%

Oc1c(Cl)cc(Cl)cc1/C=N/Nc1nnc(N/N=C/c2cc(Cl)cc(Cl)c2O)c2ccccc12
active: MCF7 breast 7.3% | KM12 colon 6.29%
inactive: T-47D breast 14.8% | BT-549 breast 15.7% | MDA-MB-435 melanoma 14.2% | SW-620 colon 17.2% | HCT-116 colon 10% | HCC-2998 colon 33.1%

O=C(NCCCN1CCOCC1)c1cccc(N2C(=O)/C(=C/c3ccc(F)cc3)SC2=S)c1
inactive: T-47D breast 91.7% | BT-549 breast 96.8% | MDA-MB-435 melanoma 95.3% | SW-620 colon 95.9% | MCF7 breast 92.9% | HCT-116 colon 96.7% | HCC-2998 colon 97.1% | KM12 colon 99.6%

O=C(CSc1nc2ccc([N+](=O)[O-])cc2[nH]1)Nc1ccc(F)cc1
inactive: T-47D breast 16.6% | BT-549 breast 65.2% | MDA-MB-435 melanoma 53.1% | SW-620 colon 86% | MCF7 breast 62.1% | HCT-116 colon 54.7% | HCC-2998 colon 75.7% | KM12 colon 64%

c1cnc2[nH]cc(-c3csc(-c4cn(CCCN5CCOCC5)c5ccccc45)n3)c2c1
inactive: T-47D breast 27.1% | BT-549 breast 50.3% | SW-620 colon 39.5% | MCF7 breast 28.6% | HCT-116 colon 29.8% | HCC-2998 colon 58.6% | KM12 colon 28.1%
active: MDA-MB-435 melanoma 6.18%

Cc1ccc(-c2nc(/C=C3/C(=O)Nc4ccccc43)c3ccccn23)cc1
inactive: T-47D breast 80.7% | BT-549 breast 104% | MDA-MB-435 melanoma 94.3% | SW-620 colon 64.8% | MCF7 breast 37.2% | HCT-116 colon 66.8% | HCC-2998 colon 109% | KM12 colon 88.4%

Clc1ccc(Sc2cnc(-c3ccccc3)o2)cc1
inactive: T-47D breast 84.6% | BT-549 breast 96.6% | MDA-MB-435 melanoma 101% | SW-620 colon 105% | MCF7 breast 96.1% | HCT-116 colon 104% | HCC-2998 colon 99.2% | KM12 colon 102%

COc1ccc2[nH]cc(-c3nc(-c4cn(C)c5c(Cl)nccc45)cs3)c2c1
active: MDA-MB-435 melanoma 6.78% | SW-620 colon -5.25%
inactive: T-47D breast 11.6% | BT-549 breast 45% | MCF7 breast 43.9% | HCT-116 colon 43.9% | HCC-2998 colon 62% | KM12 colon 32%

O=C1NCCC12CCN(c1c(Cl)cncc1-c1ccc(O)cc1)CC2
inactive: T-47D breast 93.7% | BT-549 breast 114% | MDA-MB-435 melanoma 100% | SW-620 colon 99.6% | MCF7 breast 95.4% | HCT-116 colon 97.3% | HCC-2998 colon 120% | KM12 colon 105%

N#Cc1c(-c2ccccc2)cc(-c2ccccc2)n(CCCCCC(=O)Nc2ccccc2N)c1=O
inactive: T-47D breast 48.3% | BT-549 breast 49.5% | MDA-MB-435 melanoma 92.1% | SW-620 colon 86.2% | MCF7 breast 68.4% | HCT-116 colon 58.1% | HCC-2998 colon 80.5% | KM12 colon 55.3%

Cn1c(=O)c2[nH]c(N/N=C/c3ccccc3Br)nc2n(C)c1=O
inactive: T-47D breast 108% | BT-549 breast 99% | MDA-MB-435 melanoma 113% | SW-620 colon 109% | MCF7 breast 91.4% | HCT-116 colon 103% | HCC-2998 colon 118% | KM12 colon 98.6%

C[C@]12C=CC(=O)C=C1CCC1C2[C@@H](O)C[C@@]2(C)C1CC[C@]2(O)C(=O)COC(=O)CCC(=O)O (stereo partly drawn)
inactive: T-47D breast 111% | BT-549 breast 89.7% | MDA-MB-435 melanoma 99.9% | SW-620 colon 105% | MCF7 breast 96.5% | HCT-116 colon 107% | HCC-2998 colon 110% | KM12 colon 109%

Nc1nc2c([nH]1)c1[nH]c3ccccc3c1c1[nH]c3ccccc3c21
inactive: T-47D breast 32.4% | BT-549 breast 64.6% | MCF7 breast 13.6% | KM12 colon 39.5%
active: MDA-MB-435 melanoma 1.06% | SW-620 colon -31.5% | HCT-116 colon -47.9% | HCC-2998 colon -70.6%

Fc1ccc(-c2nn(-c3ccccc3)cc2-c2nc3ccccc3o2)cc1
inactive: T-47D breast 44.6% | BT-549 breast 66.4% | MDA-MB-435 melanoma 27.8% | SW-620 colon 63.1% | MCF7 breast 50.9% | HCT-116 colon 34.8% | HCC-2998 colon 101% | KM12 colon 31.3%

Fc1ccc(Nc2nc3nonc3nc2Nc2ccc(I)cc2)cc1
inactive: SW-620 colon 11.2%
active: T-47D breast -26.7% | BT-549 breast -6.04% | MDA-MB-435 melanoma 4.78% | MCF7 breast 1.98% | HCT-116 colon 3.42% | HCC-2998 colon 9.77% | KM12 colon 2.12%

Source: PubChem BioAssay (NCI)
